Laboratory results: ChEMBL document CHEMBL3988442, “University of Dundee, Small-Polar-MMV Screening Library” (2021)
Among all 53,000 compounds or so, about 900 (1.7%) showed an effect of 50% or more. Only a selection was taken, and strong results are over-represented in it overall.

System: Mycobacterium tuberculosis
Assay: Cornell - Phenotypic assay to identify agents that inhibit growth of Mycobacterium tuberculosis
Assay type: functional
Parameters: scale not given: direction of the effect not stated beside the values
Settings: 10 mM as filed; unlikely as a test dose

| SMILES | Percent Effect [%] |
| --- | --- |
| O=C(O)c1cnc(N2CCCC2)nc1COc1ccc(F)cc1 | 38.38 |
| COCc1nn(Cc2ccc(Br)s2)c(=O)o1 | 6.613 |
| Cc1cccc(OCc2ccc(C(=O)N3N=CCC3(O)C(F)(F)F)o2)c1 (configuration not stated) | 29.06 |
| COCC1CCN(C(=O)c2cn(Cc3ccccc3C(F)(F)F)nn2)C1 (configuration not stated) | 62.81 |
| COCC(=O)N1CCCC1(C(=O)N(C)C)c1cnccn1 (configuration not stated) | 19.92 |
| Cc1cc(C(=O)NCCN2CCCc3ccccc32)[nH]n1 | -6.129 |
| CC(=O)c1ccc(Nc2nc(N)nc3c2nc(C)n3C)cc1 | 11.87 |
| Cc1cnn(C2CN(Cc3nnc(Cc4ccccc4)o3)C2)c1 | 75.37 |
| CCCN1C[C@H]2CC[C@@H]1CN(Cc1ccc(-n3cccn3)cc1)C2 | 53.91 |
| N#CCSCCCN1CCN(C(=O)c2cccc(Cl)c2)CC1 | 18.37 |
| CC(NC(=O)Cc1ccccc1F)C(=O)N1CCS(=O)(=O)CC1 (configuration not stated) | 19.17 |
| CCCc1cnc(C)nc1N1CCC(Cn2cc(CN(C)C)nn2)CC1 | 18.6 |
| COc1cccc(-c2cccc(-c3ccn(CC4COCCO4)n3)c2)n1 (configuration not stated) | -2.003 |
| CCNc1ncc(C(=O)NCc2cccc(OC(F)(F)F)c2)cn1 | 27.01 |
| Cc1csc(CN2CCC[C@]3(C[C@H](OCC4CC4)CO3)C2)n1 | 14.79 |
| Fc1cnc(N2CCOC3(CCN(Cc4cccs4)CC3)C2)nc1.O=C(O)C(F)(F)F.O=C(O)C(F)(F)F | 5.693 |
| O=C(NC[C@]12COC[C@H]1CN(CC1CCOCC1)C2)c1ccccc1.O=C(O)C(F)(F)F | 14.72 |
| CCCNc1ccc(C(=O)NCCc2cccc(Cl)c2)cn1 | -5.958 |
| COc1cccc(OC)c1CN1CC(=O)N(c2ccc(C)cc2)CC1C (configuration not stated) | 67.79 |
| COCCNC(=O)N1CCCC(COc2ccccc2)C1 (configuration not stated) | 32.08 |
| CCN(CC1CCCO1)C(=O)Nc1cc(OC)c(OC)cc1C (configuration not stated) | 69.91 |
| Cc1cnc(C)c(N2CCC(C(=O)O)(n3ccc(C(C)(C)C)n3)CC2)n1 | 5.905 |
| CC(C)n1nccc1C(=O)N1CCC(c2nnsc2S(C)(=O)=O)CC1 | 12.35 |
| COC(=O)c1sccc1S(=O)(=O)N1CCC(Oc2cccnn2)CC1 | 10.5 |
| CNc1ncc(CN(C)c2nccc(CCC(F)(F)F)n2)cn1 | 50.32 |
| COCCNc1cc(-c2ccccc2C(N)=O)c2cc[nH]c2n1 | 26.26 |

| SMILES | Percent Effect [%] |
| --- | --- |
| COCc1cc(N2CCc3onc(-c4cccc(OC)c4)c3C2)ncn1 | 25.42 |
| COc1cccc(Cn2[nH]c(C)c3c(NC(=O)C(C)OC)nnc2-3)c1 (configuration not stated) | 19.31 |
| CCN(CC(C)C#N)C(=O)CNc1ccc(C(N)=O)c(C)c1 (configuration not stated) | 7.465 |
| NC(=O)CN(Cc1ccc(Br)cc1)C(=O)c1ccccn1 | -15.26 |
| COc1ccc2nnc(C(=O)NCC3CCCC3)nc2c1 | 39.03 |
| Cl.NC(Cc1nc(-c2ccccc2)no1)c1ccccc1 (configuration not stated) | 19.6 |
| CCOc1cccc2c1OCC(C(=O)NS(=O)(=O)c1cncc(Br)c1)=C2 | 44.21 |
| Cc1ccc(C)c(CNC(=O)NC(C)(C(=O)O)c2ccco2)c1 (configuration not stated) | 50.37 |
| FC1(F)CCN(Cc2ccncc2)CC12CCN(c1cccnc1)C2.O=C(O)C(F)(F)F.O=C(O)C(F)(F)F.O=C(O)C(F)(F)F (configuration not stated) | 6.416 |
| CC(C)Oc1cccc(C(O)CNC(=O)Nc2cccs2)c1 (configuration not stated) | 105 |
| Cc1nn(C)c(C)c1CCn1cncc1-c1ccc2c(c1)CC(C)N2C.Cl (configuration not stated) | 64.61 |
| COc1cccc(Cl)c1C(C(=O)O)N1CCC(Cn2cccn2)CC1 (configuration not stated) | -18.71 |
| N#Cc1nc(COc2ccc3c(c2)OCO3)oc1N1CCCCCC1 | 35.88 |
| CNc1cc(CCNC(=O)CC(C)C)nc(-c2ccccn2)n1 | 53.37 |
| OCCOc1cc(F)ccc1NCc1ccc(F)c(F)c1 | 11.25 |
| CCCc1ccc(C(C)Nc2ncnc3c2CCNC3)cc1 (configuration not stated) | 32.1 |
| COCC(O)CN1CCC(=O)N(CC=C(C)C)Cc2ccccc21 (configuration not stated) | -1.382 |
| O=C(NCC1CCOC1)c1csc(-c2ccc(Cl)cc2)n1 (configuration not stated) | 25.26 |
| CCn1cnnc1CNC(=O)N1CCC(O)CC1 | -20.2 |
| CN(C)CC(=O)N1CCN(C(=O)c2cccc3[nH]ncc23)CC1 | 11.64 |
| CN(C)S(=O)(=O)N1CC(c2nc(-c3ccsc3)no2)C1 | 18.06 |
| CC(C)n1ccc2c(NC(=O)c3n[nH]c4c3CCC4)cccc21 | 48.39 |
| Cc1nn(-c2ccc(F)cc2)c2[nH]nc(N)c12 | 67.22 |
| O=C(O)C(F)(F)F.O=C(O)C(F)(F)F.OCCN1CC2(CCN(CC3CC3)CC2)c2ccccc21 | 53.69 |
| CCN(Cc1ccc2c(c1)OCCO2)S(=O)(=O)N(C)C(C)C | 54.92 |
| CNC(=O)[C@@H]1CC[C@@H]2[C@@H](CCN2Cc2ccccc2F)O1.O=C(O)C(F)(F)F | -11.16 |

| SMILES | Percent Effect [%] |
| --- | --- |
| CC(c1cccnc1)N(C)C(=O)NCCOc1ccc(C#N)cc1 (configuration not stated) | 12.58 |
| Cc1cc(CN2CCCC2c2noc(C3CC3)n2)c2ccccc2n1 (configuration not stated) | 12.61 |
| CC(=O)N1CCCC(c2ccc(C(=O)NC3CCCC3)cn2)C1 (configuration not stated) | -27.02 |
| Cc1nc(C2CCN(C(=O)c3ccn(C)n3)CC2)c2sccn12 | -12.4 |
| Cc1noc(C)c1C(C)NC(=O)N1CCN(c2cccs2)CC1 (configuration not stated) | 32.97 |
| CC(Cn1cncn1)NCc1csc2c1CCCC2 (configuration not stated) | 6.492 |
| CO[C@@H]1CCN(C(=O)Cc2cccc(F)c2)[C@H]1Cc1cccnc1.O=C(O)C(F)(F)F | -8.358 |
| Cc1cnc(N2CCC3(CC(=O)N(Cc4csc(C)n4)C3)C2)nc1.O=C(O)C(F)(F)F (configuration not stated) | 10.64 |
| Cc1nonc1OCCNC(=O)COc1ccc(Cl)cc1Cl | 17.56 |
| CCN1c2ccc(-c3cncn3CCCn3ccnc3C)cc2CC1C.Cl (configuration not stated) | 54.49 |
| CCc1nnc2n1CCN(Cc1nnc(-c3occc3C)o1)C2 | -3.481 |
| O=C(O)c1ccccc1-c1cnc(CNC(=O)C2CCOCC2)nc1 | -26.12 |
| O=C(NCC(O)c1ccoc1)Nc1c(F)cccc1F (configuration not stated) | 6.365 |
| Cc1ncc(C(=O)NCCNc2ncccn2)s1 | -0.6021 |
| Cc1nc(NC2CCN(S(=O)(=O)c3ccccc3)CC2)[nH]c(=O)c1C | -2.855 |
| CC(=O)N1CCC[C@@H](NCc2c[nH]c3ccccc23)[C@@H]1c1ccc(C)s1.Cl | 66.32 |
| CC1Cc2ccccc2N1Cc1occc1C(=O)OCC(N)=O (configuration not stated) | 46.11 |
| OC1CCN(Cc2cc3c(cc2Br)OCCO3)CC1 | 5.885 |
| CC(C)NC(=O)CCC(=O)N1CCC(c2noc3cc(F)ccc23)CC1 | -48.35 |
| Cc1ncsc1C(=O)N1CCCC(n2cncn2)C1 (configuration not stated) | -11.33 |
| COc1cc(N2CCC3(CC2)CN(C)C(=O)CO3)ncn1 | -14.83 |
| Cc1nc(CN2CCc3nc(NC(C)C)nc(C)c3C2)cs1 | 38.07 |
| CCCn1cc(C(=O)N2CCCC2(C)c2nc(C)cc(N)n2)cn1 (configuration not stated) | -4.951 |
| CCC(C)NC(=O)Nc1cccc(OCCCC#N)c1 (configuration not stated) | -0.4736 |
| Cc1cc(C)c2cc(CNCc3ccc(C)o3)c3nn(C)c(=O)n3c2c1 | -2.639 |
| Cc1nc(N2CCOCC2)nc2c1CCN(C(=O)C1CCCCC1)CC2 | 34.6 |

| SMILES | Percent Effect [%] |
| --- | --- |
| Clc1ccc(OCCc2cc(C3CCN(c4ncccn4)C3)n[nH]2)cc1 (configuration not stated) | 81.19 |
| O=C(CSC1CCCC1)N1CCN(C(=O)C2CC2c2cccs2)CC1 (configuration not stated) | 19.24 |
| N#Cc1cccnc1OC1CCN(C(=O)c2cc(C3CC3)on2)CC1 | 39.39 |
| c1cc(CN2CCCCC2c2ccc(Nc3cnccn3)nc2)ccn1 (configuration not stated) | 73.82 |
| O=C(CCC(=O)N1CCC(OCc2cccnc2)CC1)c1ccccc1 | -10.19 |
| Cc1cc(C[C@@H]2CCC[C@H]2NCc2ccccc2C(F)(F)F)on1.O=C(O)CC(O)(CC(=O)O)C(=O)O | 12.28 |
| COCC(=O)Nc1nccn1Cc1ccc(Br)cc1 | 26.85 |
| CN1CCN(Cc2cn3c(n2)CN(Cc2ccncc2)CC3)CC1 | -19.75 |
| CCCC(=O)N(CCCN1CCOCC1)c1nc2c(C)ccc(Cl)c2s1.Cl | 110.2 |
| O=C(O)c1nnn(-c2ccc(F)c(F)c2)c1-c1ccncc1 | 8.364 |
| Cc1noc([C@H]2C[C@H]3OCC[C@H]3N(Cc3ccc4c(c3)OCO4)C2)n1.O=C(O)C(F)(F)F | 10.54 |
| Cc1ccc(S(=O)(=O)NC(=O)c2c(C)noc2C(C)C)cc1C | 26.09 |
| Cc1ccc(Cl)cc1N1CCN(CC(=O)NCc2ccco2)CC1 | 15.76 |
| COc1ccccc1N1CCC(CNCc2ccc(C#N)cc2)C1 (configuration not stated) | 28.32 |
| c1ccc(CN2CCC(Nc3ncnc4c3CCNCC4)C2)cc1 (configuration not stated) | 21.59 |
| O=C(O)C(F)(F)F.O=C(c1ncccn1)N1C[C@H]2CCC[C@@]2(COc2ccccn2)C1 | -0.9925 |
| CCn1ccnc1CN1CCN(C(C)C(=O)N2CCCC2)CC1 (configuration not stated) | -13 |
| CS(=O)(=O)N1CCN(C(=O)c2cncs2)CC(C(N)=O)C1 (configuration not stated) | 53.86 |
| O=C(CN(Cc1ccccc1)CC1CCOCC1)Nc1nccs1 | 42.61 |
| O=C(NCCc1c[nH]c2ccc(F)cc12)C1(n2cnnn2)CCCCC1 | 65.5 |
| Cc1nn(C)c(N(C)C)c1CNC(C)Cc1c(F)cccc1F (configuration not stated) | 29.42 |
| CC(C)(C)n1ncc2c(=O)[nH]c(N3CCN(CCO)CC3)nc21 | 21.4 |
| CNc1c(NCc2ccco2)c(=O)c1=O | -73.54 |
| Cc1ccccc1OCCN1CCn2c(C)nnc2C1 | -10.78 |
